PubChem BioAssay (EPA / NIEHS)
Activity calls are given as the source filed them. The calls were made as follows: active = hit-call score of the fitted dose curve at least 0.9, where 1 is the maximum; inactive = score below 0.9.

Experiments:
Conditions in all cases: mRNA level, 48 h; actives raise or lower the signal
[1] = read-out: JUN Transcription Factor, JUN (gene 3725); assay: LTEA_HepaRG_JUN: Life Technologies and Expression Analysis (LTEA) Assay for JUN Transcription Factor using HepaRG (AID 2283513)
Procedure, shortened: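 Differentiated HepaRG cells were exposed to chemicals for 48 h in serum-free induction medium, 8 concentrations from 100 uM in half-log steps, 0.5% DMSO vehicle, in duplicate. JUN mRNA was quantified by TaqMan qRT-PCR, normalized to ACTB, GAPDH, POLR2A.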

[2] = read-out: Lipase C (LIPC), LIPC (gene 3990); assay: LTEA_HepaRG_LIPC: Life Technologies and Expression Analysis (LTEA) Assay for Lipase C (LIPC) using HepaRG (AID 2283514)
Procedure, shortened: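 HepaRG cells, 48 h after plating, treated in duplicate for 48 h in serum-free induction medium over 8 half-log concentrations from 100 uM, 0.5% DMSO. LIPC mRNA by TaqMan qRT-PCR normalized to ACTB/GAPDH/POLR2A; bidirectional fit versus DMSO.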

[3] = read-out: Lipoprotein lipase (LPL), LPL (gene 4023); assay: LTEA_HepaRG_LPL: Life Technologies and Expression Analysis (LTEA) Assay for Lipoprotein lipase (LPL) using HepaRG (AID 2283515)
Procedure, shortened: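 Differentiated HepaRG cells, plated 48 h, then exposed 48 h in serum-free induction medium to 8 concentrations (top 100 uM, half-log steps) in 0.5% DMSO, duplicate. LPL mRNA measured by qRT-PCR, normalized to ACTB, GAPDH and POLR2A.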

[4] = read-out: MicroRNA 122 (MIR122), gene 406906; assay: LTEA_HepaRG_MIR122: Life Technologies and Expression Analysis (LTEA) Assay for MicroRNA 122 (MIR122) using HepaRG (AID 2283516); also: the transcript read is the microRNA miR-122
Procedure, shortened: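 Differentiated human HepaRG cells were exposed 48 h in serum-free induction medium to eight half-log concentrations (top 100 uM, 0.5% DMSO). Transcript level was measured by TaqMan qRT-PCR, normalized to ACTB, GAPDH and POLR2A, and fitted bidirectionally versus DMSO.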

[5] = read-out: matrix metalloproteinase-10 (MMP10), MMP10 (gene 4319); assay: LTEA_HepaRG_MMP10: Life Technologies and Expression Analysis (LTEA) Assay for matrix metalloproteinase-10 (MMP10) using HepaRG (AID 2283517)
Procedure, shortened: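 Differentiated HepaRG cells in serum-free induction medium exposed 48 h in duplicate to 8-point half-log series up to 100 uM in 0.5% DMSO. mRNA quantified by qRT-PCR, normalised to ACTB, GAPDH, POLR2A; bidirectional fit versus DMSO.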

MYC, MYC (gene 4609) = assay: LTEA_HepaRG_MYC: Life Technologies and Expression Analysis (LTEA) Assay for MYC using HepaRG (AID 2283518)
Procedure, shortened: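 MYC transcript changes, up or down relative to 0.5% DMSO, from TaqMan qRT-PCR normalized to three housekeeping genes. Human HepaRG cultures received chemicals for 48 h at eight half-log concentrations up to 100 uM, in duplicate.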

[6] = read-out: matrix metalloproteinase-3 (MMP3), MMP3 (gene 4314); assay: LTEA_HepaRG_MMP3: Life Technologies and Expression Analysis (LTEA) Assay for matrix metalloproteinase-3 (MMP3) using HepaRG (AID 2283519)
Procedure, shortened: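 HepaRG cells (~100,000/well) in serum-free induction medium were dosed in duplicate for 48 h with an 8-point half-log series from 100 uM, 0.5% DMSO. MMP3 mRNA was quantified by Fluidigm TaqMan qRT-PCR, normalized to three housekeeping genes.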

[7] = read-out: Paternally Expressed 10 (PEG10), PEG10 (gene 23089); assay: LTEA_HepaRG_PEG10: Life Technologies and Expression Analysis (LTEA) Assay for Paternally Expressed 10 (PEG10) using HepaRG (AID 2283520)
Procedure, shortened: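 Differentiated HepaRG cells, plated 48 h then switched to serum-free induction medium, were exposed in duplicate for 48 h to eight half-log concentrations topping at 100 uM in 0.5% DMSO. PEG10 mRNA was quantified by TaqMan qRT-PCR, normalised to ACTB, GAPDH and POLR2A.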

[8] = read-out: Protein phosphatase 2A (PPP2R4), PTPA (gene 5524); assay: LTEA_HepaRG_PPP2R4: Life Technologies and Expression Analysis (LTEA) Assay for Protein phosphatase 2A (PPP2R4) using HepaRG (AID 2283522)
Procedure, shortened: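 Differentiated HepaRG cells in serum-free induction medium were exposed in duplicate for 48 h to eight concentrations, top 100 uM with half-log dilutions, in 0.5% DMSO. PPP2R4 mRNA was quantified by TaqMan qRT-PCR, normalized to ACTB, GAPDH and POLR2A.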

[9] = read-out: Phosphatase and tensin (PTEN), PTEN (gene 5728); assay: LTEA_HepaRG_PTEN: Life Technologies and Expression Analysis (LTEA) Assay for Phosphatase and tensin (PTEN) using HepaRG (AID 2283523)
Procedure, shortened: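 HepaRG cells, 48 h after plating, exposed in duplicate for 48 h in serum-free induction medium to 8 half-log concentrations up to 100 uM (0.5% DMSO). PTEN mRNA by qRT-PCR, normalized to ACTB, GAPDH, POLR2A; bidirectional fit versus DMSO.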

[10] = read-out: solute carrier (SLC22A1), SLC22A1 (gene 6580); assay: LTEA_HepaRG_SLC22A1: Life Technologies and Expression Analysis (LTEA) Assay for solute carrier (SLC22A1) using HepaRG (AID 2283524)
Procedure, shortened: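 Differentiated human HepaRG cells in serum-free induction medium, exposed 48 h in duplicate to 8-point half-log series from 100 µM top in 0.5% DMSO. SLC22A1 mRNA by TaqMan qRT-PCR normalized to ACTB, GAPDH, POLR2A; bidirectional fit versus DMSO.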

[11] = read-out: NAD(P)H dehydrogenase [quinone] 1 (NQO1), NQO1 (gene 1728); assay: LTEA_HepaRG_NQO1: Life Technologies and Expression Analysis (LTEA) Assay for NAD(P)H dehydrogenase [quinone] 1 (NQO1) using HepaRG (AID 2283526)
Procedure, shortened: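 Differentiated HepaRG cells, plated 48 h and then switched to serum-free induction medium, were exposed in duplicate for 48 h to 8-point half-log concentrations up to 100 uM in 0.5% DMSO. mRNA measured by qRT-PCR, normalized to ACTB, GAPDH, POLR2A; bidirectional fit versus DMSO.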

[12] = read-out: Nuclear factor erythroid 2-related factor 2 (Homo sapiens) (UniProt Q16236); assay: LTEA_HepaRG_NFE2L2: Life Technologies and Expression Analysis (LTEA) Assay for Nuclear factor erythroid 2-related factor 2 (NFE2L2) Transcription Factor using HepaRG (AID 2283527)
Procedure, shortened: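 Differentiated human HepaRG cells, serum-free induction medium, exposed 48 h in duplicate to eight half-log concentrations up to 100 uM in 0.5% DMSO. NFE2L2 mRNA by Fluidigm TaqMan qRT-PCR, normalised to ACTB, GAPDH, POLR2A; bidirectional change versus DMSO.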

[13] = read-out: succinate dehydrogenase complex iron sulfur subunit B (SDHB), SDHB (gene 6390); assay: LTEA_HepaRG_SDHB: Life Technologies and Expression Analysis (LTEA) Assay for succinate dehydrogenase complex iron sulfur subunit B (SDHB) using HepaRG (AID 2283528)
Procedure, shortened: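 SDHB transcript level read by TaqMan qRT-PCR, housekeeping-normalised (ACTB, GAPDH, POLR2A), after 48 h chemical treatment of plated HepaRG cells; eight concentrations top 100 uM, half-log steps, 0.5% DMSO, duplicates; fitted both directions against DMSO.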

[14] = read-out: solute carrier (SLCO1B1), SLCO1B1 (gene 10599); assay: LTEA_HepaRG_SLCO1B1: Life Technologies and Expression Analysis (LTEA) Assay for solute carrier (SLCO1B1) using HepaRG (AID 2283530)
Procedure, shortened: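 SLCO1B1 transcript levels were quantified by TaqMan qRT-PCR using three housekeeping genes for normalization. This followed 48 h chemical exposure (100 uM top, half-log, 8 points, 0.5% DMSO) of HepaRG liver cells, with gain or loss fitted relative to DMSO.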

[15] = read-out: sulfotransferase 2A1 (SULT2A1), SULT2A1 (gene 6822); assay: LTEA_HepaRG_SULT2A1: Life Technologies and Expression Analysis (LTEA) Assay for sulfotransferase 2A1 (SULT2A1) using HepaRG (AID 2283531)
Procedure, shortened: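 Expression change of SULT2A1, by qRT-PCR with three housekeeping-gene normalization, was scored bidirectionally versus DMSO. Cells: differentiated HepaRG, dosed in duplicate for 48 h across 8 points, highest 100 µM, half-log dilution, 0.5% DMSO.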

[16] = read-out: Transforming Growth Factor (TGFB1), TGFB1 (gene 7040); assay: LTEA_HepaRG_TGFB1: Life Technologies and Expression Analysis (LTEA) Assay for Transforming Growth Factor (TGFB1) Transporter using HepaRG (AID 2283533)
Procedure, shortened: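 TGFB1 transcript measured by qRT-PCR with normalisation to three housekeeping genes (ACTB, GAPDH, POLR2A); human HepaRG line treated in duplicate for 48 hr with an 8-point series topping at 100 uM, 0.5% DMSO vehicle, bidirectionally fitted.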

TIMP1, TIMP1 (gene 7076) = assay: LTEA_HepaRG_TIMP1: Life Technologies and Expression Analysis (LTEA) Assay for TIMP1 using HepaRG (AID 2283534)
Procedure, shortened: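 Bidirectional change in TIMP1 transcript versus 0.5% DMSO, measured by TaqMan qRT-PCR with three housekeeping genes for normalization. HepaRG human liver cells dosed 48 h in duplicate, top concentration 100 uM with half-log dilutions.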

[17] = read-out: Thyroid Hormone Responsive (THRSP), THRSP (gene 7069); assay: LTEA_HepaRG_THRSP: Life Technologies and Expression Analysis (LTEA) Assay for Thyroid Hormone Responsive (THRSP) using HepaRG (AID 2283536)
Procedure, shortened: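 Differentiated HepaRG cells treated 48 h in serum-free induction medium with 8 half-log concentrations up to 100 uM (0.5% DMSO), duplicates. THRSP mRNA by TaqMan qRT-PCR normalised to ACTB, GAPDH, POLR2A; bidirectional fit versus DMSO.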

[18] = read-out: Nuclear factor NF-kappa-B p105 subunit (Homo sapiens) (UniProt P19838); assay: LTEA_HepaRG_NFKB1: Life Technologies and Expression Analysis (LTEA) Assay for Nuclear Factor Kappa B Subunit 1 (NFKB1) using HepaRG (AID 2283521)
Procedure, shortened: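 NFKB1 transcript was measured by TaqMan qRT-PCR on Fluidigm arrays, normalised to three housekeeping genes and fitted in both directions against 0.5% DMSO. HepaRG cells were dosed in duplicate for 48 h in serum-free induction medium, eight half-log steps from 100 uM.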

Measured: AC50

Chain of Nuclear factor erythroid 2-related factor 2 (Homo sapiens) (Q16236 whole entry, looked up): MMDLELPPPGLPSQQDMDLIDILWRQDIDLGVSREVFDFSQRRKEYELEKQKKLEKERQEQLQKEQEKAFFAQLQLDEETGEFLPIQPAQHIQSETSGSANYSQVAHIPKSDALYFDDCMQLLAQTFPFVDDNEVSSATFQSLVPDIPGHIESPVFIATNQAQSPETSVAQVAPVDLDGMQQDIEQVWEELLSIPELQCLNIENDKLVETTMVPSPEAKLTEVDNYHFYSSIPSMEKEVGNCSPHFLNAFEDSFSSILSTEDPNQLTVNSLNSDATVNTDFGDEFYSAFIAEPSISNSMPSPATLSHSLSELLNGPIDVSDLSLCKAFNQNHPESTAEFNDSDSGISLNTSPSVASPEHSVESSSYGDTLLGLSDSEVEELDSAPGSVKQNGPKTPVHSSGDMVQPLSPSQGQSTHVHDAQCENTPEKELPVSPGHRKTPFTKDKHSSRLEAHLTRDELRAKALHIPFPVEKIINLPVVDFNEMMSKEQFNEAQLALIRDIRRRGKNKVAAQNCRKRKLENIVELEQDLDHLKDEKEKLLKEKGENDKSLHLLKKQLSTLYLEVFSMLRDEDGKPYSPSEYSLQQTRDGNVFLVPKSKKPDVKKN
Chain of Nuclear factor NF-kappa-B p105 subunit (Homo sapiens) (P19838 whole entry, looked up): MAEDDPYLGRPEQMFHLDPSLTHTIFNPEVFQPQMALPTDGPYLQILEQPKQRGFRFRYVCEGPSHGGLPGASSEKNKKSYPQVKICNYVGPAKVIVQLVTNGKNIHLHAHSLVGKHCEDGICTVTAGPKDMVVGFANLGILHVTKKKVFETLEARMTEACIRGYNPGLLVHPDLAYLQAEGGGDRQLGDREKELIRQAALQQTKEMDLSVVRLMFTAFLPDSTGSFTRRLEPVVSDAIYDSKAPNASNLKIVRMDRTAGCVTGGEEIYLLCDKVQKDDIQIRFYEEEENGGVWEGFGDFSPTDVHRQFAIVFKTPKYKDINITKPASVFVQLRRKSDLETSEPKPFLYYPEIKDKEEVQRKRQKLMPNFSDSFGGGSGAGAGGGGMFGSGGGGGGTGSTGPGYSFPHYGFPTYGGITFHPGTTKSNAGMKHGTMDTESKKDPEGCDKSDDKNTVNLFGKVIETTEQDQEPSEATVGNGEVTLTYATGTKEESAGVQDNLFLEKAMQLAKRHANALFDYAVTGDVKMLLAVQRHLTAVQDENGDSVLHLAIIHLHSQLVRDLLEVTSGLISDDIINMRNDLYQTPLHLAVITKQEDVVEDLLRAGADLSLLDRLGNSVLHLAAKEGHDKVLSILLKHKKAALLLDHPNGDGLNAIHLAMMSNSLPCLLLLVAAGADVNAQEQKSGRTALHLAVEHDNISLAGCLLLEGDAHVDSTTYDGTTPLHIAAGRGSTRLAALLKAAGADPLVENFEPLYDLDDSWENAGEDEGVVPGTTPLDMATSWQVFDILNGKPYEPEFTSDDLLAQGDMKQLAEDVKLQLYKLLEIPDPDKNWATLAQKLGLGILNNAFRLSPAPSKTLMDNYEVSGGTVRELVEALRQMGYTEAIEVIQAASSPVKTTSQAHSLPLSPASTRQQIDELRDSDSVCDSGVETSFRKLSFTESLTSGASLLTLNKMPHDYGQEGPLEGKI

O=C(N[C@H]1CN2CCC1CC2)c1ccc2c(c1)OCCO2
not listed: [18]
inactive: all other assays above

COc1ccccc1N
not listed: [18]
inactive: all other assays above

CCCCCCCCCCCCc1cccc(S(=O)(=O)O)c1
active: [3] 8.93 µM | [12] 45 µM | [16] 45 µM | [17] 66.9 µM
inactive: all other assays above

CC(C)(C)c1ccccc1O
inactive: all assays above

O=C(O)C1(c2ccc3c(c2)OC[C@H](Cc2ccc(-c4ccccc4)cc2)[C@H]3O)CCCC1
active: [1] 88.4 µM | [7] 50 µM | [18] 76 µM | [8] 80.5 µM | [9] 91.5 µM | [13] 81.6 µM | [16] 77.5 µM | TIMP1, TIMP1 (gene 7076) 78.8 µM
inactive: all other assays above

Oc1cc(Cl)c(Cl)cc1Cl
inactive: all assays above

CC(C)O.CC(C)O.OCCN(CCO)CCO.OCCN(CCO)CCO.[Ti]
inactive: all assays above

CN(C)C(=S)S
not listed: [18]
inactive: all other assays above

OCCN(CCO)CCO
inactive: all assays above

Clc1cccc(Cl)c1
inactive: all assays above

Cc1cc(C)cc(C)c1
inactive: all assays above

N#Cc1cccnc1
not listed: [18]
inactive: all other assays above

Oc1c(Cl)cc(Cl)cc1Cl
not listed: [12] | [18]
inactive: all other assays above

Clc1cccc(Cl)c1Cl
inactive: all assays above
